# How the values were obtained:
# Assay in all cases: DAPPL (digital affinity profiling via proximity ligation, sequencing); 10 mM Tris-HCl pH 7.5, 50 mM NaCl, 1 mM DTT, 4% glycerol, room temperature, 30 min; GST-TFs on glutathione beads, 16-mer random dsDNA library, 0.1% formaldehyde crosslink after washing; high values mean tight binding
# FLI1 = target: T1, FLI1 (Homo sapiens, UniProt Q01543 1-452); settings: protein: recombinant; tags: N-terminal GST; dsDNA, one strand shown
# T1 sequence: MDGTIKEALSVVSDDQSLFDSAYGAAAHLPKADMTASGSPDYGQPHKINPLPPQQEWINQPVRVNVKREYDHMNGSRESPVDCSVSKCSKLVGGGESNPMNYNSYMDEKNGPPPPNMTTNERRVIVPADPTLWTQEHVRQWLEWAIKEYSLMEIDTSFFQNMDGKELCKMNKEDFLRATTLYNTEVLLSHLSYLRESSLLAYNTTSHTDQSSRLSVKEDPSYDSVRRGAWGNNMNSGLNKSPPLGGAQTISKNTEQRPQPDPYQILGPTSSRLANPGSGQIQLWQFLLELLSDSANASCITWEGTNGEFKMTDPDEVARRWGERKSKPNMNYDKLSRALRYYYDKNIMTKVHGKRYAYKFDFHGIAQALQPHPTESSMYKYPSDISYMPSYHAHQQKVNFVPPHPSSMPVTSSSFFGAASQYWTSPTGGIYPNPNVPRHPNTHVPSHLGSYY
# How it was run: (§1)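 The binding signal reported is, for every hexamer, its read frequency for a factor over its read frequency for the tag-only sample. Reads came from pools of yeast-expressed, GST-fused human transcription factors on glutathione beads, barcoded with DNA and mixed with that sample, which were incubated with 200 nmole of a random double-stranded 16-mer DNA library in Tris/NaCl/DTT/glycerol buffer at room temperature for 30 min. After washing, the pools were crosslinked with 0.1% formaldehyde, proximity-ligated with BsaI/T4 ligase for 1 h at 37 °C, PCR-amplified and sequenced on an Illumina NextSeq500.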
# ELK1 = target: T2, ELK1 (Homo sapiens, UniProt P19419 1-428); settings: protein: recombinant; tags: N-terminal GST; dsDNA, one strand shown
# T2 sequence: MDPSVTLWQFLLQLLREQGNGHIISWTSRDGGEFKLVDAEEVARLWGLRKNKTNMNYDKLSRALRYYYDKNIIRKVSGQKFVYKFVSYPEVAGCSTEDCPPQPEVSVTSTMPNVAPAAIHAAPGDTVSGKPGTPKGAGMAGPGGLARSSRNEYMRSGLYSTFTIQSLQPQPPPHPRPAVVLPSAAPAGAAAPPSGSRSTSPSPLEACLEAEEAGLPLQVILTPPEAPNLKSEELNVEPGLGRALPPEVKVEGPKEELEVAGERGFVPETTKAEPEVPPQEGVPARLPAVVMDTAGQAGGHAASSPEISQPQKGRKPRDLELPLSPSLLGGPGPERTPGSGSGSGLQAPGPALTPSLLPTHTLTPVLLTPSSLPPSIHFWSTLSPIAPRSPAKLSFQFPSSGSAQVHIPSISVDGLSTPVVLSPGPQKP
# How it was run: as §1
# GABPA = target: T3, GABPA (Homo sapiens, UniProt Q06546 1-454); settings: protein: recombinant; tags: N-terminal GST; dsDNA, one strand shown
# T3 sequence: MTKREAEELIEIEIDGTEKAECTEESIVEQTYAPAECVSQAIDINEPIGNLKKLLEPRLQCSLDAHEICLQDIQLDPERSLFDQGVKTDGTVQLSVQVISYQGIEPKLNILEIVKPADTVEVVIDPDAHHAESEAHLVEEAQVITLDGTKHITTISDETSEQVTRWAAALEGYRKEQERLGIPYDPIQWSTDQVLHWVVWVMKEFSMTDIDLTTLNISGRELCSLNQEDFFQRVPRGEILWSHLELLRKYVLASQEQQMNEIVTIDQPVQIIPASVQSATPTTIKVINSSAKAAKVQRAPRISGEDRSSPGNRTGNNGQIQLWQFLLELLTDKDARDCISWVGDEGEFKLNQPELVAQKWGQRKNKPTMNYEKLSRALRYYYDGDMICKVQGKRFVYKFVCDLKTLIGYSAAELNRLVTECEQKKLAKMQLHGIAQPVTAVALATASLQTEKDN
# How it was run: as §1
# ERG = target: T4, ERG (Homo sapiens, UniProt P11308 1-479); settings: protein: recombinant; tags: N-terminal GST; dsDNA, one strand shown
# T4 sequence: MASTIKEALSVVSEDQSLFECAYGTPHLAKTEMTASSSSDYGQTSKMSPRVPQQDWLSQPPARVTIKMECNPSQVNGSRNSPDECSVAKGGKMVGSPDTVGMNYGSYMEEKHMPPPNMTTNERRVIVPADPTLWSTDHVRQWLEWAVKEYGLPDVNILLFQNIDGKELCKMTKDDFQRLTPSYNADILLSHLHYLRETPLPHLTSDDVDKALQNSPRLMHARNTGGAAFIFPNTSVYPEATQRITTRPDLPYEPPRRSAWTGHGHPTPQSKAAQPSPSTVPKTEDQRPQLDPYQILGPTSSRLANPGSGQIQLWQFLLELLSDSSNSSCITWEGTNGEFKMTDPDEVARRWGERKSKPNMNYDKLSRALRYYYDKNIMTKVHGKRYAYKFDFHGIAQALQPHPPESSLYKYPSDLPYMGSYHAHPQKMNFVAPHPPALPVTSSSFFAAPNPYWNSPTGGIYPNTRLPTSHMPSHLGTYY
# How it was run: as §1
# ELF1 = ELF1 (Homo sapiens, UniProt P32519 1-619); settings: protein: recombinant; tags: N-terminal GST; dsDNA, one strand shown
# How it was run: as §1
# EHF = target: T5, EHF (Homo sapiens, UniProt Q9NZC4 1-300); settings: protein: recombinant; tags: N-terminal GST; dsDNA, one strand shown
# T5 sequence: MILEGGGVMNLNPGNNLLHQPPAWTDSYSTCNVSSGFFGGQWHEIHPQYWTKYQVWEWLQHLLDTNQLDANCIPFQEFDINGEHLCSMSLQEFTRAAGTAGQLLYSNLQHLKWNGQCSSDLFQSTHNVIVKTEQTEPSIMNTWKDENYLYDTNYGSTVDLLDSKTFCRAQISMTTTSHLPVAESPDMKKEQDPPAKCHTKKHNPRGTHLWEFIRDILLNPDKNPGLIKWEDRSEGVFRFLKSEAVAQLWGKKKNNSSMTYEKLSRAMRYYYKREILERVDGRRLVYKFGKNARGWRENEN
# How it was run: as §1
# SPI1 = SPI1 (Homo sapiens, UniProt P17947 1-270); settings: protein: recombinant; tags: N-terminal GST; dsDNA, one strand shown
# How it was run: as §1
# SPIB = SPIB (Homo sapiens, UniProt Q01892 1-262); settings: protein: recombinant; tags: N-terminal GST; dsDNA, one strand shown
# How it was run: as §1
# ELK3 = target: T6, ELK3 (Homo sapiens, UniProt P41970 1-407); settings: protein: recombinant; tags: N-terminal GST; dsDNA, one strand shown
# T6 sequence: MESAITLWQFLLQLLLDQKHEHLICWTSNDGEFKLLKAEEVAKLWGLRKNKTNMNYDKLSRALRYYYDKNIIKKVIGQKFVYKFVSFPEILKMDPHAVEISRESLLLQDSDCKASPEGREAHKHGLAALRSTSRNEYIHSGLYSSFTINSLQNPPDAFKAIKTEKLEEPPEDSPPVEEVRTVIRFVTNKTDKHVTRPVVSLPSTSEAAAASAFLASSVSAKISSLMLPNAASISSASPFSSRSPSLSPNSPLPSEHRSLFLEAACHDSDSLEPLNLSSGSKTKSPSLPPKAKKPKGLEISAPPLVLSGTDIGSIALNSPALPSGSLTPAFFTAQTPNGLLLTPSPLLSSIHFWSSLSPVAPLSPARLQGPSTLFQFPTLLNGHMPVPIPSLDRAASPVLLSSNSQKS
# How it was run: as §1
# FEV = target: T7, FEV (Homo sapiens, UniProt Q99581 1-238); settings: protein: recombinant; tags: N-terminal GST; dsDNA, one strand shown
# T7 sequence: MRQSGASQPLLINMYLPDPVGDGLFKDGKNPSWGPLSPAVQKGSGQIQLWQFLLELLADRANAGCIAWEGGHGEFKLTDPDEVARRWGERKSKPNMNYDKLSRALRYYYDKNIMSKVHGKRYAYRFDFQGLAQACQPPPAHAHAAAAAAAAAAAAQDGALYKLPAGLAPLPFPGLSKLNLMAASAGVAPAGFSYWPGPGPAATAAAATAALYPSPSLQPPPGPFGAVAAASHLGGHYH
# How it was run: as §1
# ETV5 = ETV5 (Homo sapiens, UniProt P41161 1-510); settings: protein: recombinant; tags: N-terminal GST; dsDNA, one strand shown
# How it was run: as §1
# HSF1 = HSF1 (Homo sapiens, UniProt Q00613 1-529); settings: protein: recombinant; tags: N-terminal GST; chain copies: 3; dsDNA, one strand shown
# How it was run: as §1
# SPIC = target: T8, SPIC (Homo sapiens, UniProt Q8N5J4 1-248); settings: protein: recombinant; tags: N-terminal GST; dsDNA, one strand shown
# T8 sequence: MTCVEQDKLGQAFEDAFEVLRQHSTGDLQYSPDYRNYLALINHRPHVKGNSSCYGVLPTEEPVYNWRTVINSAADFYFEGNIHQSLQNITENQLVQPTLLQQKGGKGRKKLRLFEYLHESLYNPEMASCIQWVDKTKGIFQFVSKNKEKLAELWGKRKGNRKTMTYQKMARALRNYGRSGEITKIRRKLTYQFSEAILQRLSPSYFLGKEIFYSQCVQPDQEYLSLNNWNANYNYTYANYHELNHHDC
# How it was run: as §1
# ELF4 = ELF4 (Homo sapiens, UniProt Q99607 1-663); settings: protein: recombinant; tags: N-terminal GST; dsDNA, one strand shown
# How it was run: as §1
# ELK4 = target: T9, ELK4 (Homo sapiens, UniProt P28324-2 1-405); settings: protein: recombinant; tags: N-terminal GST; dsDNA, one strand shown
# T9 sequence: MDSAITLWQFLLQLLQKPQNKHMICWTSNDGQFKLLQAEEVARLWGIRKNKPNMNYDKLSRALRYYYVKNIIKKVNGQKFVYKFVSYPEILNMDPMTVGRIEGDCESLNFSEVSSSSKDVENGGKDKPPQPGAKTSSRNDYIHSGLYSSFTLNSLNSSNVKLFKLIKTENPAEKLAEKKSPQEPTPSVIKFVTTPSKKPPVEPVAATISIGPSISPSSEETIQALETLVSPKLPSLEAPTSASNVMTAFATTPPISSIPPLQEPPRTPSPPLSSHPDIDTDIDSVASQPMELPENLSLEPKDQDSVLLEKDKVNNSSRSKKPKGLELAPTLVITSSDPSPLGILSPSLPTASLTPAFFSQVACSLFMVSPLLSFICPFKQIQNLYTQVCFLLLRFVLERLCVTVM
# How it was run: as §1
# ETV2 = target: T10, ETV2 (Homo sapiens, UniProt O00321 1-342); settings: protein: recombinant; tags: N-terminal GST; dsDNA, one strand shown
# T10 sequence: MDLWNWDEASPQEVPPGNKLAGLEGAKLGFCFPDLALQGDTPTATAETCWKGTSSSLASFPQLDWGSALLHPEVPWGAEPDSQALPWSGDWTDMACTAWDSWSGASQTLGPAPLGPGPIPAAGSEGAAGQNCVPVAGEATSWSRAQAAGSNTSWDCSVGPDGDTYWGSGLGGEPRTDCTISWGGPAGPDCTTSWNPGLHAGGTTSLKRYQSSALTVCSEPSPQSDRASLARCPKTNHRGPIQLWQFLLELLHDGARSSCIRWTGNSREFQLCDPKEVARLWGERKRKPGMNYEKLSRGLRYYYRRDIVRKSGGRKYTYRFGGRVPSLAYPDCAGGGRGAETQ
# How it was run: as §1
# ETV1 = ETV1 (Homo sapiens, UniProt P50549 1-477); settings: protein: recombinant; tags: N-terminal GST; dsDNA, one strand shown
# How it was run: as §1
# Sequence of ETV5 (P41161 whole entry): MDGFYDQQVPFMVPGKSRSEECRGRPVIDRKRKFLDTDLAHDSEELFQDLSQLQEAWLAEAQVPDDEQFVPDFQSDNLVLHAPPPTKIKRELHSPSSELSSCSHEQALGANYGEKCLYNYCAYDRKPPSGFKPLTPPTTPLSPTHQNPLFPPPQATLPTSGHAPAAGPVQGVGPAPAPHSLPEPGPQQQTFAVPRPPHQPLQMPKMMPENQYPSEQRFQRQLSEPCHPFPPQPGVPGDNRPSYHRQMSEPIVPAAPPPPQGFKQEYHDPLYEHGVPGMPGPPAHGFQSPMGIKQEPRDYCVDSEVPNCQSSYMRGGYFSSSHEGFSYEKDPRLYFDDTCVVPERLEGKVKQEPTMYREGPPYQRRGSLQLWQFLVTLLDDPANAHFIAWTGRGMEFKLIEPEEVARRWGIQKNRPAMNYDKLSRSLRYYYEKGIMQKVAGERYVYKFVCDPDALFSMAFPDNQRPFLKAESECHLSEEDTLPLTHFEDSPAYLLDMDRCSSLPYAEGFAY
# Sequence of ELF1 (P32519 whole entry): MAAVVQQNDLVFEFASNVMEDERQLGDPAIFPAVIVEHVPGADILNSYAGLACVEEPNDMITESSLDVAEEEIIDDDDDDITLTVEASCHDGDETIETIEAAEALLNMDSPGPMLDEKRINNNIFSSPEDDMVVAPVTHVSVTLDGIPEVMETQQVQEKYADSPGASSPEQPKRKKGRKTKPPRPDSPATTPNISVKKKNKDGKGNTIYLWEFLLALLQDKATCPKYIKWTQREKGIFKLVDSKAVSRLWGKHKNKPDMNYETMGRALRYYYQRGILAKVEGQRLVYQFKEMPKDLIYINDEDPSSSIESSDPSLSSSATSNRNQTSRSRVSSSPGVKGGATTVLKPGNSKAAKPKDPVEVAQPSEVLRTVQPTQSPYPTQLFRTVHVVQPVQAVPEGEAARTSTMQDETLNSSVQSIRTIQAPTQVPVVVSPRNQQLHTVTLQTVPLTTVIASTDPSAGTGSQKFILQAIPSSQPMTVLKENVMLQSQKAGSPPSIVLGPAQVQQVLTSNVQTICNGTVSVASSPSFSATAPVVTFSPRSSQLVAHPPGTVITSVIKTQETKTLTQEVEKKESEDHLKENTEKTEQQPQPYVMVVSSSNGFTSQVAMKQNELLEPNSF
# Sequence of ELF4 (Q99607 whole entry): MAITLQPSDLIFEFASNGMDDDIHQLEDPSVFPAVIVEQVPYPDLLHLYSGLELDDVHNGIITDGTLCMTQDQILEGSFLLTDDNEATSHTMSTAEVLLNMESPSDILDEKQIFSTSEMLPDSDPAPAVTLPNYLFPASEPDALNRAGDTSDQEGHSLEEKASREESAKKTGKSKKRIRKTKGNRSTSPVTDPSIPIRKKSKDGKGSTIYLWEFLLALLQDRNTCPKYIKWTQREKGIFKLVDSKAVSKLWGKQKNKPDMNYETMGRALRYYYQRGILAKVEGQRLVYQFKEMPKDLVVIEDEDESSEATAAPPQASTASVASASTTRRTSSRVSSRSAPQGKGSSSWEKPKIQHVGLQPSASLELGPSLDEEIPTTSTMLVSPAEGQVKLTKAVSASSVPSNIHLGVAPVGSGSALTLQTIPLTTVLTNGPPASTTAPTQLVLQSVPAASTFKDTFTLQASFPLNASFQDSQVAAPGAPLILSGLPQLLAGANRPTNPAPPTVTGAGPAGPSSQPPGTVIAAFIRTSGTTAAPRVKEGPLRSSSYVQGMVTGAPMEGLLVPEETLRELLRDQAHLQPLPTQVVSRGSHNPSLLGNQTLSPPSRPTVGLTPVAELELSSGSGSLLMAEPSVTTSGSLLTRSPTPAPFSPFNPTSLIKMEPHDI
# Sequence of HSF1 (Q00613 whole entry): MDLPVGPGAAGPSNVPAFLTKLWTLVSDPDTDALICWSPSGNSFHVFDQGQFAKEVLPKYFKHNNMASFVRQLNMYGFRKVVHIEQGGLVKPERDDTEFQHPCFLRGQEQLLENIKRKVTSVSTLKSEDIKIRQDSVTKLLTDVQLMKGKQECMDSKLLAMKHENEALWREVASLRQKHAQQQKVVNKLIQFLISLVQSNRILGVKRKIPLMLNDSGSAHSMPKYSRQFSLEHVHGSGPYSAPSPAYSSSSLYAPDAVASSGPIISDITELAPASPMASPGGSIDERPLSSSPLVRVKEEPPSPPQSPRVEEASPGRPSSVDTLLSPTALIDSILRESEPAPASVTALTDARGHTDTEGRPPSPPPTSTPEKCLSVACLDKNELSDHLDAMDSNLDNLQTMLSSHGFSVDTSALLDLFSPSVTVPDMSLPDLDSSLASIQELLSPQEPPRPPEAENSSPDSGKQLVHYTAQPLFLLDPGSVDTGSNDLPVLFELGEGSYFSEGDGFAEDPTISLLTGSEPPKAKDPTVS
# Sequence of ETV1 (P50549 whole entry): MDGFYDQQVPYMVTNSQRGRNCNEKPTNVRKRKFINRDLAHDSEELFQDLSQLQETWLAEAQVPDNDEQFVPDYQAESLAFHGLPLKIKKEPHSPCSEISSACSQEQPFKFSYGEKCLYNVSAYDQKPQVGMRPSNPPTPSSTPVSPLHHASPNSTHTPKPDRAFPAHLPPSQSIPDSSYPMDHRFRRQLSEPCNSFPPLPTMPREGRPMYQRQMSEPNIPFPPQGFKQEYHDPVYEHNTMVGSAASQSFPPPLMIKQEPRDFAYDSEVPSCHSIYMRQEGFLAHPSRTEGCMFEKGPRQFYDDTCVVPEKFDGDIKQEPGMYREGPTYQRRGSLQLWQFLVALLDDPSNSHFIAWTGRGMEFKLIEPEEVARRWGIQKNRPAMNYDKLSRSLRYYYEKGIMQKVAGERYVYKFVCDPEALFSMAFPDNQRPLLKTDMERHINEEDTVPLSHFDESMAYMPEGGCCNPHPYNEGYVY
# Sequence of SPIB (Q01892 whole entry): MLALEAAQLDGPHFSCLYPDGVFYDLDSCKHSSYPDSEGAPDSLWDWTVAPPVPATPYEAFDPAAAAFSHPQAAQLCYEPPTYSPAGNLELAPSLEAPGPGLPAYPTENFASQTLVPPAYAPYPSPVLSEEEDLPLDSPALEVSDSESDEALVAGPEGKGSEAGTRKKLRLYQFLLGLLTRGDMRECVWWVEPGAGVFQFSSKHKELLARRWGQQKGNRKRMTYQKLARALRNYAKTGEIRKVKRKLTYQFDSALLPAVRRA
sequence,measurement,setting,value
TGTAGC,binding signal,FLI1,"1.1 fold enrichment (6-mer frequency, TF over GST control)"
same,binding signal,ELK1,"1.16 fold enrichment (6-mer frequency, TF over GST control)"
same,binding signal,GABPA,"1.16 fold enrichment (6-mer frequency, TF over GST control)"
same,binding signal,ERG,"1.11 fold enrichment (6-mer frequency, TF over GST control)"
same,binding signal,ELF1,"1.2 fold enrichment (6-mer frequency, TF over GST control)"
same,binding signal,EHF,"1.16 fold enrichment (6-mer frequency, TF over GST control)"
same,binding signal,SPI1,"1.17 fold enrichment (6-mer frequency, TF over GST control)"
same,binding signal,SPIB,"1.03 fold enrichment (6-mer frequency, TF over GST control)"
same,binding signal,ELK3,"1.27 fold enrichment (6-mer frequency, TF over GST control)"
same,binding signal,FEV,"1.17 fold enrichment (6-mer frequency, TF over GST control)"
same,binding signal,ETV5,"1.24 fold enrichment (6-mer frequency, TF over GST control)"
same,binding signal,HSF1,"1.02 fold enrichment (6-mer frequency, TF over GST control)"
same,binding signal,SPIC,"1.11 fold enrichment (6-mer frequency, TF over GST control)"
same,binding signal,ELF4,"1.26 fold enrichment (6-mer frequency, TF over GST control)"
same,binding signal,ELK4,"1.31 fold enrichment (6-mer frequency, TF over GST control)"
same,binding signal,ETV2,"1.24 fold enrichment (6-mer frequency, TF over GST control)"
same,binding signal,ETV1,"1.22 fold enrichment (6-mer frequency, TF over GST control)"
